Screens from PubChem.
KB-3-1 cytotox – kills parental KB-3-1 adenocarcinoma cells; AID 1347075; actives 1.4% (n = 400,000); Potency, µM (titrated, usually from 46.1 µM), hits mostly cytotoxic; KB-3-1 viability, CellTiter-Glo ATP luminescence, 72 h; further: on the % scale 0 is the no-effect control and ±100 the full control effect; nearly all actives have a fitted effect of over 60% in size
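Multi-concentration cytotoxicity screen in KB-3-1 cells grown in DMEM lacking phenol red with 10% FBS. After 72 h at 37 °C with compound, ATP-dependent luminescence was recorded.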
SW480 rereplic – inducers of DNA re-replication in SW480 colon cancer cells. actives 1.8% (n = 340,000). Potency, µM (top dose mostly 46.1 µM), for inactives: at the highest dose re-replication activation, usual class: activators. AID 624297. SW480 DNA re-replication, Hoechst DNA content imaging, 48 h; further: % of control where 0% means no effect; nearly all actives have a fitted effect of over 55% in size
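Compounds, transferred as 23 nL by pin tool, were incubated with cells for 48 hr; DNA content per nucleus was then quantified by Hoechst staining and fluorescence plate imaging.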
HT1080NT lethal – kills 2HG-producing HT-1080-NT fibrosarcoma cells | HT-1080-NT fibrosarcoma viability, CellTiter-Glo ATP luminescence, 48 h | Potency, µM (top dose mostly 46.1 µM), for inactives: at the highest dose activity, negative = less viability, actives largely listed as cytotoxic | actives 1.6% (n = 360,000) | AID 686970;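 further: NT is the 2HG producing partner of a matched IDH1 knockdown line; 0% = DMSO-treated cells and -100% = media-only wells without cells; nearly all actives have a fitted effect of over 55% in size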
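A 48-hour cytotoxicity screen used HT-1080-NT cells plated 2 hours before compound delivery. ATP-based CellTiter-Glo luminescence measured viability, normalized to DMSO and no-cell controls.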
HT1080 IDH1KD tx – HT-1080 IDH1 knockdown cell toxicity (counter line) | HT-1080 IDH1 knockdown viability, ATP luminescence, 48 h | Potency, µM (titrated, usually from 46.1 µM), for the others: top-dose activity, negative = toxicity, most hits filed as cytotoxic | actives 2% (n = 360,000);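 further: 0% = DMSO wells and -100% = cell-free medium wells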
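Viability of IDH1-knockdown HT-1080 fibrosarcoma cells was assessed by CellTiter-Glo after 48 h at 37 °C with titrated compound; concentration-effect curves were classified by fit quality and response size.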
KB-V1 cytotox – kills drug-selected multidrug resistant KB-V1 cells; Potency, µM (highest dose often 46.1 µM), most hits filed as cytotoxic; KB-V1 MDR cells viability, CellTiter-Glo, 72 h; actives 3.4% (n = 400,000); further: on the % scale 0 is the no-effect control and ±100 the full control effect; nearly all actives have a fitted effect of over 60% in size
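Potencies derive from concentration-effect curves fitted to normalized luminescence (CellTiter-Glo) of KB-V1 cells treated for 72 h at 37 degrees C in phenol-red-free DMEM containing 10% FBS.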
MCF10A rereplic – induces DNA re-replication in MCF 10a normal breast cells; Potency, µM (doses to about 46.1 µM), for the others: at the highest dose activity, positive = re-replication, hits mostly activators; actives 2.9% (n = 350,000); AID 624296; MCF 10A DNA re-replication, Hoechst nuclear intensity, 48 h; further: % of control where 0% means no effect; nearly all actives have a fitted effect of over 50% in size
Active calls of the source: *; i = inactive; ? = inconclusive; nt = no result shown; [ ] = another dose, or the depositor's remark. Compounds with a hit are over-represented: about 7.9% of the library has one in this group of screens. The call rests on the fitted dose curve; in most records, active means well fitted curve in the direction sought with a large enough effect; inconclusive means small, poorly fitted or top-dose-only effect, or another doubt; inactive means no such curve, though single readings can be large; an effect the other way counts as inactive or inconclusive. Potency means the concentration at half of the fitted maximal effect.

SMILES	KB-3-1 cytotox	SW480 rereplic	HT1080NT lethal	HT1080 IDH1KD tx	KB-V1 cytotox	MCF10A rereplic
N#CC1=C(N)Oc2c(ccc3cccnc23)C1c1cccnc1 (centres undefined)	?	2.6µM*	7.3µM*	8.2µM*	?	8.2µM*
COc1cc2nc(N3CCOCC3)nc(NC3CC3)c2cc1OC	nt	nt	1%	0%	nt	nt
COc1ccccc1C1=NN(C(=S)Nc2ccccc2)C(c2ccco2)C1 (centres undefined)	?	?	-2%	-6%	15µM*	13%
O=C(c1ccc(Cl)cc1)c1c[nH]c(C(=O)NNc2ccccc2)c1	i	?	?	5.2µM*	i	-9%
COc1ccc2c(c1)C(=O)C(=O)N2CC1COc2ccccc2O1 (centres undefined)	15µM*	?	?	-27%	?	?
CCOc1ccc2c(c1)c(=O)c(C(=O)c1ccc(CC)cc1)cn2CC(=O)Nc1ccccc1C	i	nt	nt	nt	i	nt
COc1ccc(N2CCN(c3oc(-c4ccc(OC)c(OC)c4)nc3C#N)CC2)cc1	i	0%	8%	3%	i	-35%
COc1ccc(C2C(C(N)=O)=C(C)Nc3nc(SCc4ccccc4Cl)nn32)cc1OC (centres undefined)	i	nt	nt	nt	?	nt
CCOC(=O)c1cnc2ccc(OCC)cc2c1N1CCN(c2cccc(Cl)c2)CC1	?	nt	nt	nt	i	nt
O=C(CSc1nc2c(oc3ccccc32)c(=O)n1Cc1ccco1)Nc1ccccc1Cl	i	nt	nt	nt	i	nt
Cc1nn(C)c2ncc(C(N)=O)c(Oc3cccnc3)c12	i	-1%	3%	11%	i	1%
Cc1ccc(NC(=O)Cn2c(=O)c(C(F)(F)F)nc3ccccc32)c(C)c1	i	nt	nt	nt	i	nt
C#CCN(C[C@@H]1[C@@H](OC(=O)NCc2ccc(OC)c(OC)c2)[C@@H](OC(=O)NCc2ccc(OC)c(OC)c2)Cn2c(=O)n(CCCCCC)c(=O)n21)S(=O)(=O)c1ccc(C)cc1	i	nt	0%	11%	?	nt
CC(=O)c1cccc(NS(=O)(=O)c2cc(-c3cnc(C4CC4)o3)ccc2C)c1	?	-11%	21µM*	23µM*	?	?
Cc1sc2ncnc(N3CCC(C(=O)N(C)CC(=O)Nc4ccc(Cl)c(C(F)(F)F)c4)CC3)c2c1C	21µM*	-423%	?	16µM*	i	?
CC1=C(C(=O)OCc2ccccc2)C(c2ccc(N(C)C)cc2)NC(=O)N1 (centres undefined)	i	?	-19%	-8%	?	?
Cn1ncc2c(N3CCC(Cc4ccccc4)CC3)ncnc21	?	3%	-25%	?	4.6µM*	-10%
COCCNC(=O)c1cnn2c(C(F)F)cc(-c3ccccc3)nc12	i	15µM*	-4%	0%	i	?
O=[N+]([O-])c1ccc(N/N=C/c2c[nH]c3ccccc23)cc1	?	?	-25%	?	?	?
CCN1C(=O)c2ccccc2S(=O)c2ccc(C(=O)N3CCN(c4cccc(C)c4)C(C)C3)cc21 (centres undefined)	18µM*	nt	nt	nt	i	nt
CCc1ccccc1NC(=O)CN(c1ccccc1)S(=O)(=O)c1ccsc1C(=O)OC	i	nt	nt	nt	i	nt
CCCCCC1(C)NC(=S)N(c2ccccc2)N1 (centres undefined)	i	-3%	?	?	i	2%
Cc1ccc(/C=C/C(=O)N2CCN(c3ccc(F)cc3)CC2)o1	?	-1%	3%	0%	18µM*	?
CCOC(=O)c1cc2c(=O)n3ccccc3nc2n(CC(C)C)c1=NC(=O)COc1ccc(Cl)cc1	i	nt	nt	nt	i	nt
O=C(CCc1c[nH]c2ccccc12)Nc1ncccc1O	i	-6%	-29%	-24%	i	0%
O=C(CCl)NNC(=O)c1c(O)c2ccccc2[nH]c1=O	15µM*	?	12µM*	15µM*	?	20%
